Assay outcomes as filed in PubChem.
TDP43 rescue: inhibitors of TDP-43 toxicity in yeast. TDP-43 expressing yeast growth rescue, BacTiter-Glo, 24 h. 1.8% of 410,000 active. Potency, µM (top dose mostly 46.1 µM), for inactives: top-dose growth rescue (activation), actives largely listed as activators. AID 652104; further: potency means the concentration at half of the fitted maximal effect; % of control where 0% means no effect; nearly all actives have a fitted effect of over 50% in size
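Growth rescue of TDP-43-toxic yeast measured as ATP luminescence (BacTiter-Glo). Cells grown to mid-log in raffinose, induced in galactose at OD600=0.02, exposed to compound 24 hr at 30 deg C.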
LDHA block: blocks human lactate dehydrogenase A; AID 1347041; P00338; purified LDHA, NADH/diaphorase-resazurin fluorescence; active compounds read low; activity change, % (values are at about 110 or 230 µM); 0.15% of 480,000 active; in the data active means activity change below about -30%; inconclusive means mostly about -25% to -30%;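 further: plate controls were DMSO wells for no effect and wells without enzyme for full effect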
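Human LDH5 (2 nM) was incubated with 0.06 mM NADH and 0.2 mM pyruvate for 5 min at room temperature in Tris pH 7.4. Remaining NADH was coupled through diaphorase/resazurin, and resorufin fluorescence was read at 0 and 20 min.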
FUS suppressor: rescues growth of FUS-expressing yeast. S. cerevisiae FUS-expressing, growth rescue, OD600, 24 h. Potency, µM (highest dose often 76.6 µM), most hits filed as activators. 0.24% of 390,000 active;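 further: potency means the concentration at half of the fitted maximal effect; plate controls were DMSO vehicle for no effect and reference control for full effect; nearly all actives have a fitted effect of over 55% in size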
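Absorbance at 600 nm, taken 24hr after compound addition, measured rescue of FUS-yeast growth at 30C. Induction used 2% galactose with seeding at OD 0.005. Controls: CP55940 from 92uM final, DMSO only.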
Abeta yeast res: A-beta toxicity reversal in yeast; yeast expressing A-beta42, growth rescue, OD600, 48 h; response scale: 0% DMSO, 100% iron-clioquinol control; Potency, µM (doses to about 46.1 µM), usual class: activators; 0.063% of 410,000 active; further: potency means the concentration at half of the fitted maximal effect; nearly all actives have a fitted effect of over 55% in size
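Yeast A-beta toxicity model in growth medium with pinned compounds, 48 h at 30 C; growth read as absorbance at 600 nm. Normalized to FeCl3/clioquinol equimolar mix (positive) and DMSO (negative).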
PTHR1 ag: agonists of human PTHR1 parathyroid hormone receptor; Potency, µM (top dose mostly 115 µM), for the others: top-dose activation, hits mostly activators; 0.075% of 410,000 active; Q03431; HEK293 GP2 PTHR1 cells, GloSensor cAMP luminescence, 1 h; further: potency means the concentration at half of the fitted maximal effect; nearly all actives have a fitted effect of over 55% in size
Target sequence (Q03431 whole entry, looked up): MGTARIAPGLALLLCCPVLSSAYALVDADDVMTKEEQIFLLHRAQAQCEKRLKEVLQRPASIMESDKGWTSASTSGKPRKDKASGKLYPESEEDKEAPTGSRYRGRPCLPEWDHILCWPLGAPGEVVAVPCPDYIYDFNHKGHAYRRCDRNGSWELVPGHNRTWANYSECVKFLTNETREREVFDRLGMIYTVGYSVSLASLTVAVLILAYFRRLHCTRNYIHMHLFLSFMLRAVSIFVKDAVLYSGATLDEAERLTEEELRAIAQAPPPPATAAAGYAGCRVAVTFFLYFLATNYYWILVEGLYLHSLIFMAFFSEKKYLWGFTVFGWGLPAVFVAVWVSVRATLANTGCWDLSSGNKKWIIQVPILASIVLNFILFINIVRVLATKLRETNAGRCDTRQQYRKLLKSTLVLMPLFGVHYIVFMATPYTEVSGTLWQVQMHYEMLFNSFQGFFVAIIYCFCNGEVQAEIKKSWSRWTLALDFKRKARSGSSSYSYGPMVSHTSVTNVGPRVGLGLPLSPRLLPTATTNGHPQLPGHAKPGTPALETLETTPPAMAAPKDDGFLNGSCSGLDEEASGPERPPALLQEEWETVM
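HEK-293-derived GP2 cells expressing PTHR1 and a GloSensor cAMP reporter, 3,000/well, plated overnight, given luciferin plus IBMX (each 0.5 mM as added) for 1 h at 37 °C, then compound for 1 h at 37 °C. Luminescence was read after 15 min at room temperature.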
aSyn yeast inh: inhibitors of alpha-synuclein toxicity in yeast; Yeast expressing alpha-synuclein, growth rescue, BacTiter-Glo, 24 h; Potency, µM (doses to about 46.1 µM), for the others: top-dose growth rescue (activation), hits mostly activators; 0.14% of 370,000 active; AID 652106; further: potency means the concentration at half of the fitted maximal effect; % of control where 0% means no effect; nearly all actives have a fitted effect of over 65% in size
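Screening used galactose-induced yeast with toxic alpha-synuclein levels, exposed to compound for 24 hr at 30 deg C. Cell growth, read with BacTiter-Glo luminescence, gave the measured signal.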
Active calls of the source: *; i = inactive; ? = inconclusive; . = not tested or not shown; [ ] = remark or other dose. Sampled rows, rich in hits. Any-hit rate of the full collection: about 1.9%. Unless noted, the call rests on the fitted dose curve; in most records, active means well fitted curve in the direction sought with a large enough effect; inconclusive means small, poorly fitted or top-dose-only effect, or another doubt; inactive means no such curve, though single readings can be large; an effect the other way counts as inactive or inconclusive.

SMILES	TDP43 rescue	LDHA block	FUS suppressor	Abeta yeast res	PTHR1 ag	aSyn yeast inh
Cc1cccc(NC(=O)N[C@@H](CC(C)C)C(=O)O)c1	.	0	.	.	.	.
CCNC(=O)C1CCN(Cc2nnnn2-c2ccccc2)CC1	.	1	.	.	.	.
NC(=O)NC[C@@H]1CC[C@@H](Cc2ccc(-c3ccccc3)cc2)O1	18%	0	i	i	-23%	1%
CCOC(=O)c1c(C)n(C)c2ccc(OCC#N)cc12	.	-2	.	.	.	.
CCCn1c(COc2cccc(C)c2)nc2ccccc21	?	3	?	i	-51%	.
Cc1ccc(S(=O)(=O)Nc2ccc3c(c2)C(=O)N([C@H](C)CO)C[C@H](C)[C@@H](CN(C)C(=O)NC2CCCCC2)OCCCC[C@@H](C)O3)cc1	24%	1	16µM*	i	-9%	0%
CCOC(=O)/C(=C\c1cccnc1)C(=O)c1cc(C(C)=O)c(Nc2ccccc2)s1	3.2µM*	-3	.	i	-95%	-21%
CC1CCN(c2nc(Cl)nc(Nc3ccc([N+](=O)[O-])cc3)n2)CC1	20µM*	-2	.	i	-35%	8%
CCCc1cc(N2CCN(c3ccccc3F)CC2)n2cnnc2n1	20µM*	2	i	i	-30%	.
CCCCc1cc(=O)oc2cc(C)c(CN3CCCC3)c(O)c12	-16%	11	?	i	i	7%
COc1ccccc1CN1CCN(Cc2ccc3ccccc3c2)CC1	19%	-19	i	i	i	0%
CC(C)C(=O)Nc1ncc(Cc2cccc(Cl)c2)s1	18µM*	-2	i	?	-41%	1%
Cc1ccc(CSc2nc3ccsc3c(=O)n2Cc2ccccn2)cc1	35µM*	-11	.	i	-17%	3%
CC1(C)Cc2c(sc3nnn(CC(=O)Nc4ccccc4)c(=O)c23)CO1	15%	-2	i	i	-44%	14%
O=C(CSc1ccc2c(c1)OCCO2)Nc1ccc(Br)cn1	13µM*	0	i	i	-9%	2%
O=C(CC1CC2CCC1C2)NCc1ccccn1 (stereo not given)	.	-10	.	.	.	.
CCNS(=O)(=O)c1ccc(Br)c(OC)c1	-7%	3	i	i	i	7%
COc1cccc(C(=O)C(Cl)C(=O)c2cccc(OC)c2)c1	.	-1	.	.	.	.
Cc1cccc(N2CCN(C(=O)C3CCCN(C(=O)c4cc5sccc5n4C)C3)CC2)c1C (stereo not given)	0%	3	?	i	i	.
COc1cccc(N2CCN(C3CC(=O)N(c4ccc(F)c(Cl)c4)C3=O)CC2)c1 (stereo not given)	13µM*	4	i	i	-23%	-7%
Cc1ccc2c(c1)c1c(n2CC2COC(C)(C)O2)C(=O)CCC1 (stereo not given)	13µM*	-4	i	i	-5%	0%
O=C(CSc1nc2ncccc2o1)Nc1cccc(C(F)(F)F)c1	10µM*	5	i	13µM*	i	.
O=[N+]([O-])c1cccc2nc(/C=C/c3cccc(F)c3)ccc12	.	0	.	.	.	.
COc1ccc(C(=O)c2ccc([N+](=O)[O-])cc2Cl)cc1	11µM*	0	i	i	-87%	5%
CCN(CC)C(=O)CCc1ccc(C(C)(C)C)cc1	.	-24	.	.	.	.
SMILES	TDP43 rescue	LDHA block	FUS suppressor	Abeta yeast res	PTHR1 ag	aSyn yeast inh
Cc1noc(C)c1COC(=O)Cc1ccc(Cl)c(Cl)c1	10µM*	-2	i	i	-15%	25%
CNC(=O)NC(=O)CSc1cccc(C(F)(F)F)c1	11%	-11	i	i	-14%[57.5 µM]	-3%
O=C(NCC1CCCO1)c1ccc(-c2ccccc2Cl)o1 (stereo not given)	20µM*	-6	i	i	-27%	20%
CC(=O)c1cccc(NC(=O)N2CCCc3ccccc32)c1	?	17	i	i	i	10%
COc1ccc(CNC2CCCC2)c2ccccc12	.	4	.	.	.	.
O=C(NN1CCOCC1)c1ccn(COc2ccc(Br)cc2)n1	.	-33*	.	.	.	.
O=C(Nc1ccc(F)c(Cl)c1)Nc1csc2ccccc12	-8%	-12	i	i	-23%	-19%
Cc1ccc(-c2cc(-c3n[nH]c(=S)o3)c3ccccc3n2)cc1	?	-10	i	i	-60%	-14%
COc1ccc2nc(N3CCN(C(=O)c4ccco4)CC3)sc2c1	20µM*	5	i	i	-28%	.
O=C(O)CC1(CC(=O)Nc2ccc3sccc3c2)CCCCC1	7.9µM*	-6	i	i	i	-15%
O=C(CCCOc1ccc(Cl)cc1Cl)N/N=C/c1ccccc1O	?	-8	.	?	i	22µM*
Cc1ccc(S(=O)(=O)NC(=O)COc2ccccc2C)c(C)c1	18µM*	-1	.	i	i	19%
Cc1ccc(C)c(CN2CCC(CNC(=O)Nc3cn(CC(C)C)c(=O)c4ccccc34)CC2)c1	.	21	.	.	.	.
CC(C)C(=O)/C(C#N)=C\c1cc2ccccc2nc1N1CCOCC1	.	3	.	.	.	.
CC(NC(=S)NC1CCCCC1)c1ccccc1 (stereo not given)	18%	0	i	?	-49%	-11%
O=C(COc1ccc(Br)cc1)N1CCC(c2nc3ccccc3o2)CC1	.	5	.	.	.	.
Cc1ccc(-n2nnnc2SCC(=O)NCCc2ccccc2)cc1C	22µM*	3	i	i	i	.
COc1ccccc1-c1nn(CCC(=O)Nc2ccc(C)cc2)c2nc(C)cc(C)c12	35µM*	8	i	i	-15%	?
CCOC(=O)C1C(=O)C=C(c2ccc(Br)cc2)CC1c1ccco1 (stereo not given)	25µM*	-5	i	i	-16%	4%
